# Experimental data from article PMC5540273 (PLoS ONE, 2017).
# Tests used:
# [1] = system: TYK2(JH2domain-pseudokinase)
# [2] = system: TYK2(JH1domain-catalytic)
# VPS34 = system: T1, VPS34
# T1 construct: gene PIK3C3
# 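Further: kd values determined as follow-up on hits from a single-replicate KINOMEscan panel screen.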
compound,measurement,setting,value
Nc1n[nH]c2ncc(-c3ccccc3)cc12 [SB-517081],Kd,[1],0.95 µM
CCCC(=O)Nc1n[nH]c2ncc(-c3cccc4ccccc34)cc12 [SB-642057],Kd,TLK2,> 10 µM
COc1ccc(Nc2nccc(N3CCC(NS(=O)(=O)c4ccc(NC(C)=O)cc4)C3)n2)cc1 (stereo not drawn) [GSK1379729],Kd,TNNI3K,> 10 µM
same,Kd,[2],0.086 µM
same,Kd,VPS34,0.097 µM
O=C1NC(=O)C(c2ccccc2)=C1Nc1cccc(O)c1 [SB-390534],Kd,TLK2,2.4 µM
OCCCNc1nccc(-c2c(-c3cccc(C(F)(F)F)c3)nn3cc(C(F)(F)F)ccc23)n1 [GW630813],Kd,WNK4,> 10 µM
O=c1cc(N2CCOCC2)nc2n(Cc3ccc(F)c(Cl)c3)ccn12 [GSK2297099],Kd,VPS34,0.015 µM
COc1cccc(-n2cnc3c(N)ncnc32)c1 [SKF-97416],Kd,[2],> 10 µM
O=C(NCCNc1ccnc(Nc2ccc(F)cc2)n1)Nc1ccc2c(c1)OCO2 [GSK1379882],Kd,TESK1,> 10 µM
same,Kd,TXK,> 10 µM
Nc1ncnc2c1ncn2-c1cccc(F)c1 [SKF-97560],Kd,TNNI3K,> 10 µM
